Data on 14 compounds can be found in PubChem BioAssay (NCATS).

Experiment [1] can be described thus: qHTS to identify inhibitors of the type 1 interferon - major histocompatibility complex class I in skeletal muscle: primary screen against the NCATS Mechanism Interrogation Plate v5.0 (MIPE) Libary (AID 1347411). Further: nearly all actives have a fitted effect of over 65% in size. Further: potency means the concentration at half of the fitted maximal effect.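 On activity change, negative = inhibition: plate controls were vehicle for no effect and reference inhibitor for full effect.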 Summed up: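 Seed engineered human myoblasts (HLA-B HiBit) in medium without dexamethasone containing 4 ng/ml IFN-beta; after 1 hr add compound titrations (top 46 uM final). Incubate 24 hrs at 37 C, lyse 10 min with HiBiT reagent, read luminescence.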
On the technique in general: qHTS replaces the single test concentration by a dilution series.

A short description of experiment [2]: Primary qHTS for inhibitors of nuclear receptor binding SET domain protein 2 (NSD2) in an isogenic RCH-ACV NSD2 p.E1099K mutant (9B) (AID 1645876). Further: nearly all actives have a fitted effect of over 70% in size. Further: potency means the concentration at half of the fitted maximal effect. On activity change, negative = viability loss: on the % scale 0 is the no-effect control and ±100 the full control effect.
Experiment [3] is described as follows: Primary qHTS for inhibitors of nuclear receptor binding SET domain protein 2 (NSD2) in an RCH-ACV wild type WT cells (2C) (AID 1645877). Further: nearly all actives have a fitted effect of over 70% in size. Further: potency means the concentration at half of the fitted maximal effect.
In experiment [4] the target is Glutathione peroxidase 1 (Homo sapiens) (UniProt P07203). In words: Primary qHTS Assay for Inhibitors of Recombinant Selenoprotein Glutathione Peroxidase 1 (GPX1) (AID 1845191). Further: nearly all actives have a fitted effect of over 65% in size. Further: potency means the concentration at half of the fitted maximal effect. On activity, negative = inhibition: on the % scale 0 is the no-effect control and ±100 the full control effect. Summed up: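 GR-coupled readout: NADPH consumption tracked by fluorescence, ex 340/em 450 nm, at t=0 and after 15 min at RT. Final mix 10 nM GPX1, 1 mM GSH, 0.5 mM CHP, 0.5 mM NADPH, 100 nM GR, 0.01% BSA, following 30 min enzyme–compound preincubation.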

Experiment [5] is described as follows: qHTS assay to identify inhibitors of the type 1 interferon - major histocompatibility complex class I in skeletal muscle: Counter screen cell viability and HiBit confirmation (AID 1347412). Further: potency means the concentration at half of the fitted maximal effect. On activity change, negative = inhibition: on the % scale 0 is the no-effect control and ±100 the full control effect. On all read-outs here: nearly all actives have a fitted effect of over 60% in size. The settings on record: iHSKM muscle cells + IFN-b, HiBiT or CellTiter-Glo, 24 h; for Potency: HiBiT; for activity change, negative = inhibition: Viability, at 45.9 µM (top of the series). The method in brief:
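Luminescence read-out: Nano-Glo HiBiT lytic signal from C-terminally HiBiT-tagged HLA-B in CRISPR-edited human myoblasts, plus CellTiter Glo ATP as viability counter screen. IFN-beta 4.0 ng/ml; 24 hrs treatment at 37 C, 5% CO2.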

In experiment [6] the target is Phospholipid hydroperoxide glutathione peroxidase GPX4 (Homo sapiens) (UniProt P36969). The experiment is described as follows: Primary qHTS Assay for Inhibitors of Recombinant Selenoprotein Glutathione Peroxidase 4 (GPX4) (AID 1845192). Further: nearly all actives have a fitted effect of over 65% in size. On activity change, negative = inhibition: on the % scale 0 is the no-effect control and ±100 the full control effect. The settings on record: outcome: dose series up to 50 µM unless noted. The method in brief: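 Steps: GPX4 plus compound, 30 min RT; add GR/GSH/NADPH master mix; start with cumene hydroperoxide; read 340/450 nm fluorescence at 0 and 15 min. Finals were 200 nM GPX4, 1 mM GSH, 0.5 mM CHP, 0.5 mM NADPH, 100 nM GR.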

Experiment [7] is described as follows: qHTS drug screen for cell cycle checkpoint inhibitors in PARPi-resistant BRCA-mutant ovarian cancer cell lines. (AID 1963452; calls by dose curve; further: potency means the concentration at half of the fitted maximal effect). The settings on record: PEO1/OlaR viability, CellTiter-Glo luminescence, 96 h; for Z-AUC: stronger effect = lower value. The method in brief: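 PEO1, PEO4 and PEO1/OlaR ovarian cancer cells, 600 per well, exposed 96 h at 37C to a dilution series. Viability read by CellTiter-Glo luminescence, normalized to DMSO and empty wells; activity summarized as Z-AUC.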

Where [8] appears, read: measured here: PEO1 parental Z-AUC.

Molecules are shown by their SMILES. Results filed as inconclusive are left out. The source made the active and inactive calls. Unless noted, the call rests on the fitted dose curve; in most records, active means well fitted curve in the direction sought with a large enough effect; inconclusive means small, poorly fitted or top-dose-only effect, or another doubt; inactive means no such curve, though single readings can be large; an effect the other way counts as inactive or inconclusive.

Chain of Phospholipid hydroperoxide glutathione peroxidase GPX4 (Homo sapiens) (P36969 whole entry, looked up): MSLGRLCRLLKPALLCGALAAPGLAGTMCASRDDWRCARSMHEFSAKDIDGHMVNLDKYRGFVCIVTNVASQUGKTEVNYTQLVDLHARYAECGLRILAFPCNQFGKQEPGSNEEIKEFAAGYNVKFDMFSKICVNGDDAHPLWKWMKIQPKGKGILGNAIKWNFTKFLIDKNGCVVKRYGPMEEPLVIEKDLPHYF
Chain of Glutathione peroxidase 1 (Homo sapiens) (P07203 whole entry, looked up): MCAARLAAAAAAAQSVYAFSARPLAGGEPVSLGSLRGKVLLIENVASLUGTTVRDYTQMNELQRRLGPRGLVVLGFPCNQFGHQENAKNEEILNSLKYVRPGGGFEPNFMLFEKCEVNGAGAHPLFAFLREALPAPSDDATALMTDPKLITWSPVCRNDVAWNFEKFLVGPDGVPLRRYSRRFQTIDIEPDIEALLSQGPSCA

On to `C[C@@H](Oc1ccc2[nH]nc(/C=C/c3cnn(CCO)c3)c2c1)c1c(Cl)cncc1Cl`, for which the Potency in experiment [1] was 0.93 µM (active); in experiment [2] it was 0.833 µM (active); in experiment [3] it was 0.417 µM (active); in experiment [5], 0.557 µM (active). For the same compound, the Potency result in experiment [4] is “inactive”.

As for `CC(=O)Nc1cc(Oc2ccc3c(nc(Nc4ccc(F)cc4F)n3C)c2C)ccn1`, the Potency was 0.262 µM (active) in experiment [1], 11.8 µM (active) in experiment [2], 2.63 µM (active) in experiment [3] and 1.11 µM (active) in experiment [5]. Further, the Potency result in experiment [6] was “inactive”.

Turning to `Fc1cccc(-n2cnc3c(NCc4nc5c(F)c(F)ccc5[nH]4)nc(N4CCOCC4)nc32)c1`, the Potency in experiment [1] is 0.523 µM (active); in experiment [2], 0.166 µM (active); in experiment [3] it was 0.166 µM (active); in experiment [5], 0.442 µM (active). Further, the Potency entry in experiment [4] is “inactive”. In addition, the Z-AUC in experiment [7] is -1.76 (inactive); in experiment [7] (setting [8]), -2.45; in experiment [7] (measured here: PEO4 Z-AUC) it was -2.33. The activity change, negative = inhibition in experiment [5] is -14.7% (inactive).

With `Cc1ccc(NC(=O)c2ccc3c(c2)OCCO3)cc1NC(=O)c1ccc2nc(OCCN3CCCC3)ccc2c1`, the Potency was 0.286 µM (active) in experiment [1], 0.0574 µM (active) in experiment [2], 0.0456 µM (active) in experiment [3] and 0.557 µM (active) in experiment [5]. For the same compound, the Potency entry in experiment [4] and in experiment [6] was “inactive” each time. In addition, the Z-AUC in experiment [7] was -1.99 (inactive); in experiment [7] (setting [8]), -1.87; in experiment [7] (measured here: PEO4 Z-AUC) it was -2.21. Besides, the activity change, negative = inhibition in experiment [5] was -19.9% (inactive).

As for `CC[C@@]1(O)C(=O)OCc2c1cc1n(c2=O)Cc2c-1nc1cc(F)c(C)c3c1c2[C@@H](N)CC3`, the Potency in experiment [1] is 0.165 µM (active); in experiment [2], 0.0033 µM (active); in experiment [3] it was 0.0026 µM (active); in experiment [4] it was 14.5 µM (active); in experiment [7], 0.0087 µM (active); in experiment [5] it was 0.313 µM (active). Also, the values for the Z-AUC in experiment [7] (setting [8]) and in experiment [7] (measured here: PEO4 Z-AUC) were -3.81 and -2.97, respectively. For the same compound, the activity change, negative = inhibition in experiment [5] is -10.9% (inactive).

In the case of `O=C(/C=C/c1cccnc1)NCCCCC1CCN(C(=O)c2ccccc2)CC1`, the Potency in experiment [7] is 0.0436 µM (active).

Regarding `NC1=N[C@@]2(c3cc(NC(=O)c4ccc(F)cn4)ccc3F)COC[C@H]2CS1`, the Potency result in experiment [1], in experiment [2], in experiment [3], in experiment [4] and in experiment [6] was “inactive” throughout. Moreover, the Z-AUC in experiment [7] is 1.41 (inactive); in experiment [7] (setting [8]), 0.672; in experiment [7] (measured here: PEO4 Z-AUC) it was 0.598.

For `O=C1CC(c2c[nH]c3ccc(F)cc23)C(=O)N1` (stereo not drawn), the Potency result in experiment [1], in experiment [2], in experiment [3], in experiment [4] and in experiment [6] was “inactive” in each case. The Z-AUC in experiment [7] was 0.488 (inactive); in experiment [7] (setting [8]), 0.554; in experiment [7] (measured here: PEO4 Z-AUC), 0.655.

Consider `N#Cc1ccc(N(Cc2ccc(Br)cc2)n2cnnc2)cc1`, for which the Potency result in experiment [1], in experiment [2], in experiment [3], in experiment [4] and in experiment [6] was “inactive” throughout. Besides, the results for the Z-AUC in experiment [7], in experiment [7] (setting [8]) and in experiment [7] (measured here: PEO4 Z-AUC) were -0.397 (inactive), -0.74 and -0.908, respectively.

For `Nc1nccc(-c2c(-c3ccc(F)cc3)ncn2C2CCN(Cc3ccon3)CC2)n1`, the Potency result in experiment [1], in experiment [4] and in experiment [6] was “inactive” each time. The Potency in experiment [2] and in experiment [3] was 7.42 µM (active) each time. Also, the Z-AUC in experiment [7] was 0.042 (inactive); in experiment [7] (setting [8]), 0.6; in experiment [7] (measured here: PEO4 Z-AUC), 0.374.

With `CCn1c(=O)c(-c2ccc(-c3cncc(C)n3)cc2Cl)cc2cnc(NCCC3CCN(C)CC3)nc21`, the activity change, negative = inhibition was -29.5% [at 5.1 µM] (inactive) in experiment [1] and -3.33% [at 4.52 µM] (inactive) in experiment [6]. The results for the Potency in experiment [2] and in experiment [3] were 1.18 µM (active) and 1.32 µM (active), respectively. Also, in experiment [4], the outcome is “inactive [at 4.49 µM]”. Further, the values for the Z-AUC in experiment [7], in experiment [7] (setting [8]) and in experiment [7] (measured here: PEO4 Z-AUC) were 1.53 (inactive), 0.823 and 1.06, respectively.

As to `COc1cc(OC)c(/C=C/S(=O)(=O)Cc2ccc(OC)c(OP(=O)(O)O)c2)c(OC)c1`, the Potency result in experiment [1], in experiment [4] and in experiment [6] was “inactive” each time. Moreover, the Potency in experiment [2] is 0.0372 µM (active); in experiment [3], 0.0332 µM (active); in experiment [7], 0.049 µM (active). The Z-AUC in experiment [7] (setting [8]) is -2.04; in experiment [7] (measured here: PEO4 Z-AUC), -2.09.

For the compound `O=C(/C=C/c1ccc(/C=C/C(=O)Nc2ccc(C3=NCCN3)cc2)cc1)Nc1ccc(C2=NCCN2)cc1`, the activity change, negative = inhibition in experiment [1] was -3.84% [at 5.1 µM] (inactive); in experiment [6] it was -10.1% [at 4.52 µM] (inactive). In experiment [2], the activity change, negative = viability loss is -16.1% [at 4.96 µM] (inactive). Also, in experiment [3], the activity change, negative = cell killing is -11% [at 4.96 µM] (inactive). Also, in experiment [4], the activity, negative = inhibition was 2.37% [at 4.49 µM] (inactive). Further, the Z-AUC in experiment [7] was 0.122 (inactive); in experiment [7] (setting [8]), 0.179; in experiment [7] (measured here: PEO4 Z-AUC) it was 0.581.

As for `O=C(Nc1cccc(C(F)(F)F)c1)c1cccc2cc(Oc3cc(CO)ncn3)ccc12`, the Potency entry in experiment [1], in experiment [2], in experiment [3], in experiment [4] and in experiment [6] was “inactive” each time. Besides, the Z-AUC in experiment [7] was -0.478 (inactive); in experiment [7] (setting [8]), -0.0588; in experiment [7] (measured here: PEO4 Z-AUC), -0.749.
